Here are results for twelve compounds from PubChem BioAssay (NCATS).

Records with an inconclusive call do not appear. The list shows a part of the results. Active and inactive are the calls of the source. Unless noted, calls follow the shape of the dose curve; as a rule, active = well fitted curve in the direction sought with a large enough effect; inconclusive = small, poorly fitted or top-dose-only effect, or another doubt; inactive = no such curve, though single readings can be large; an effect the other way counts as inactive or inconclusive.

Assay [1] concerns the target Rap guanine nucleotide exchange factor 4 (Homo sapiens) (UniProt Q8WZA2). Description: Confirmatory qHTS for agonist of cAMP-regulated guanine nucleotide exchange factor 4 (EPAC2) (AID 1645884).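 Also: nucleotide exchange releases bodipy-GDP from Rap1 and this lowers its fluorescence; nearly all actives have a fitted effect of over 65% in size.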 Also: potency is read from the fitted curve at half-maximal effect. As to activation: % is scaled to controls: 0 for no effect and ±100 for the full control effect.
Assay [2] has the same target. Description: Confirmatory qHTS for antagonist of cAMP-regulated guanine nucleotide exchange factor 4 (EPAC2) (AID 1645885). Also: nearly all actives have a fitted effect of over 25% in size. As to activity change, negative = inhibition: % is scaled to controls: 0 for no effect and ±100 for the full control effect. Background: In qHTS, concentration-response curves come from the screen itself.
For assay [3], the target named is Rap guanine nucleotide exchange factor 3 (Homo sapiens) (UniProt O95398). Briefly: Counterscreen qHTS for antagonist of cAMP-regulated guanine nucleotide exchange factor 3 (EPAC1) (AID 1645888).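 Also: fluorescence loss as bound BODIPY-GDP is released from Rap1B; % of control where 0% means no effect.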 A digest of the protocol: (§1)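 Rap1B–BODIPY-GDP (250 nM) with 50 uM GDP; compounds pin-transferred to 9.74 nM–152 uM final (activator) or from 7.32 nM upwards (inhibitor). Fluorescence Ex/Em 480/540 nm read at 5 and 30 min, then after adding cAMP or buffer, at room temperature.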
In general terms: A counterscreen serves to expose hits that act by an unwanted route or on another target.

Assay [4] shares this target. Briefly: Counterscreen qHTS for agonist of cAMP-regulated guanine nucleotide exchange factor 3 (EPAC1) (AID 1645889). Also: % of control where 0% means no effect; nearly all actives have a fitted effect of over 40% in size. A digest of the protocol: as §1
Assay [5] has as its target DNA polymerase eta (Homo sapiens) (UniProt Q9Y253). Description: qHTS for Inhibitors of Polymerase Eta: Confirmatory Assay for Cherry-picked Compounds (AID 720502). Also: potency is read from the fitted curve at half-maximal effect. Conditions: Pol eta primer extension, TAMRA/BHQ fluorescence, 10 min. A digest of the protocol: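 Plates with 10 nM enzyme and compound stood 15 min at room temperature before substrate addition (50 nM final). Displacement of the TAMRA reporter from the BHQ-2 template was tracked for 10 min.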

For assay [6], the target named is Cytochrome P450 3A4 (Homo sapiens) (UniProt P08684). Description: qHTS Assay for Activators of Cytochrome P450 3A4 (AID 885). Also: nearly all actives have a fitted effect of over 65% in size. A digest of the protocol:
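Human CYP3A4 dealkylates Luciferin-PPXE to luciferin, which luciferase detection converts to light. Substrate was at its KM (25uM), buffer 200mM KPO4, reaction 60 min at RT.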

The target in assay [7] is Ubiquitin carboxyl-terminal hydrolase 1 (Homo sapiens) (UniProt O94782). Briefly: Inhibitors of USP1/UAF1: Pilot qHTS (AID 504865).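 Also: rhodamine fluorescence freed from ubiquitin-rhodamine substrate followed over time; top concentration of the series differs between compounds; % is scaled to controls: 0 for no effect and ±100 for the full control effect; nearly all actives have a fitted effect of over 35% in size.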 A digest of the protocol: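 USP1/UAF1 complex at 1 nM preincubated 15 min at room temperature with compound, then Ub-Rho substrate added at 150 nM final. Fluorescence (480/540 nm) read kinetically in 50 mM HEPES pH 7.8, 0.5 mM EDTA, 1 mM TCEP, 0.1 mg/ml BSA, 0.01% Tween-20.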

For assay [8], the target named is DNA dC->dU-editing enzyme APOBEC-3G (Homo sapiens) (UniProt Q9HC16). Briefly: qHTS for inhibitors of Vif-A3G interactions: Validation (AID 588379). Also: 0% is about no effect. A digest of the protocol: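 Yellow fluorescence (Ex 488, Em 500-530) of Vif-coexpressing HeLa A3G-eYFP cells, scanned by Acumen cytometer, reports blocked A3G degradation. Cells plated at 700/well overnight at 37 deg C before compound addition, then a further overnight compound incubation at 37 deg C.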

The target of assay [9] is Catechol O-methyltransferase (Homo sapiens) (UniProt P21964). Briefly: Confirmatory Screen for Target Class Profiling of Small Molecule Inhibitors of Methyltransferases (AID 1745852; calls by dose curve; also: potency is read from the fitted curve at half-maximal effect). The following applies: MTase-Glo luminescence, SAH detection, recombinant enzyme; measured here: COMT max response; stronger effect = lower value.
In assay [10] the target is Guanidinoacetate N-methyltransferase (Homo sapiens) (UniProt Q14353). The assay is described as above. The following applies: activity change, negative = inhibition: at 57.3 µM (top of the series) unless noted.
For assay [11], the target named is Nicotinamide N-methyltransferase (Homo sapiens) (UniProt P40261). Described as above. Conditions: MTase-Glo luminescence, SAH detection, recombinant enzyme; measured here: NNMT max response; stronger effect = lower value.
Assay [12] deals with Phenylethanolamine N-methyltransferase (Homo sapiens) (UniProt P11086). The assay is described as above. Conditions: MTase-Glo luminescence, SAH detection, recombinant enzyme; measured here: PNMT max response; stronger effect = lower value.
The target of assay [13] is DNA repair nuclease/redox regulator APEX1 (Homo sapiens) (UniProt P27695). Briefly: qHTS Validation Assay for Inhibitors of the Human Apurinic/apyrimidinic Endonuclease 1 (APE1) (AID 1705;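 also: TAMRA fluorescence gain over two minutes as APE1 cuts a quenched THF abasic duplex; % is scaled to controls: 0 for no effect and ±100 for the full control effect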). In a few lines:
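Fluorogenic double-stranded THF abasic-site substrate (5'-TAMRA/3'-BHQ-2), 50 nM final. Enzyme preincubated with compound 15 min at room temperature, then substrate added. Kinetic fluorescence (ex 525/em 598 nm) read three times at 60 s intervals; activity taken as third-minus-first read difference.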

The nature of assay [14]: Counterscreen for APE1 Inhibitors: Fluorescent Dye Displacement Validation Assay (AID 1707).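 Also: plate controls were ThO with dsDNA and no compound for no effect and ThO without dsDNA for full effect.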 In a few lines: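 Reaction mixture of 250 nM Thiazole Orange and 50 nM double-stranded abasic-site DNA was dispensed, compounds were pin-transferred, and fluorescence was read at endpoint (480 nm ex, 540 nm em). Reduced fluorescence indicated dye displacement by DNA binding.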
The nature of assay [15]: qHTS for differential inhibitors of proliferation of Plasmodium falciparum line 7G8 (AID 1815).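 Also: parasite growth measured after three days of incubation; plate controls were vehicle wells for no effect and reference inhibitor wells for full effect.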
Assay [16] in a line: qHTS for differential inhibitors of proliferation of Plasmodium falciparum line 3D7 (AID 1876).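 Also: parasite growth measured after three days of culture; 0% = vehicle wells and -100% = reference inhibitor wells.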
Assay [17] in a line: qHTS for differential inhibitors of proliferation of Plasmodium falciparum line D10 (AID 1877).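 Also: parasites grown with compound for 72 h before DNA staining; plate controls were vehicle wells for no effect and reference inhibitor wells for full effect.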
Assay [18] can be described thus: qHTS for differential inhibitors of proliferation of Plasmodium falciparum line Dd2 (AID 1882).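 Also: plate controls were DMSO vehicle for no effect and 0.29 µM artemisinin for full effect; nearly all actives have a fitted effect of over 65% in size.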 Conditions: Potency: Plasmodium falciparum Dd2 proliferation inhibition. In a few lines: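 SYBR Green DNA fluorescence (ex 485, em 535 nm) after overnight lysis quantifies parasite growth; compound exposure lasted 72 h at 37 C on infected red cells at 2.5% hematocrit, 0.3% parasitemia (final). Artemisinin 0.29 uM and vehicle wells define normalization.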

A short description of assay [19]: qHTS for differential inhibitors of proliferation of Plasmodium falciparum line W2 (AID 1883).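 Also: potency is read from the fitted curve at half-maximal effect; parasites grown with compound for 72 h before lysis and staining.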 The following applies: Potency: Plasmodium falciparum W2 proliferation inhibition.
Assay [20] in a line: qHTS for differential inhibitors of proliferation of Plasmodium falciparum line HB3 (AID 1886).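 Also: parasites grown with compound for 72 h before SYBR Green readout; plate controls were vehicle for no effect and reference inhibitor for full effect.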 Conditions: Potency: Plasmodium falciparum HB3 proliferation inhibition.
The target of assay [21] is Ferritin light chain (Equus caballus) (UniProt P02791). Description: qHTS Validation Assay for Identification of Novel General Anesthetics (AID 2323). Also: % is scaled to controls: 0 for no effect and ±100 for the full control effect. In a few lines:
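Horse-spleen apoferritin (10 uM) in PBS with 50% saturated 1-aminoanthracene; compounds pin-transferred, 10 min at room temperature. Fluorescence read at 380/535 nm, normalized to free 1-AMA and 1-AMA/apoferritin values; four-parameter Hill fit.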

The target in assay [22] is ATP-dependent DNA helicase Q1 (Homo sapiens) (UniProt P46063). Description: qHTS Validation Assay for Inhibitors of RecQ-Like Dna Helicase 1 (RECQ1) (AID 2353).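 Also: plate controls were DMSO vehicle for no effect and enzyme-free control for full effect.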 In a few lines:
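RECQ1T1 50 nM; forked duplex (20 bp + 30-nt ss tails) 200 nM, ATP 2 mM final; pH 8.0, 2 mM MgCl2, 2.5 ug/ml poly(dI-dC); 15 min compound preincubation; discontinuous kinetic read over 2 h at RT.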

Assay [23] is described as follows: Quantitative high throughput screen for delayed death inhibitors of the malarial parasite plastid, 96 hour incubation (AID 488745). Also: % is scaled to controls: 0 for no effect and ±100 for the full control effect; nearly all actives have a fitted effect of over 70% in size. A digest of the protocol: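 Decreased firefly luciferase luminescence indicates inhibited growth of reporter-integrated P. falciparum after two generations (96 h, 37 C, 5% CO2). Infected erythrocytes at 0.1% parasitemia, 2% hematocrit, in Albumax-supplemented RPMI 1640.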

Assay [24] in a line: Quantitative high throughput screen for delayed death inhibitors of the malarial parasite plastid, 48 hour incubation (AID 488752). Also: % is scaled to controls: 0 for no effect and ±100 for the full control effect; nearly all actives have a fitted effect of over 65% in size. In a few lines:
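One-generation (48 h) growth assay: a decrease in luciferase signal from an integrated reporter in P. falciparum-infected red cells (0.1% parasitemia, 2% hematocrit) after compound exposure at 37 C indicates parasite inhibition.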

The target of assay [25] is Transient receptor potential cation channel subfamily V member 1 (Homo sapiens) (UniProt Q8NER1). Briefly: HTS Assay for Compounds that Act as Enhancers of the Vanilloid Receptor 1 (AID 488979). Also: 0% is about no effect. In a few lines: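 TRPV1 cells loaded with Fluo-8 calcium dye; compound added and Ca2+ signal (ex 480/em 520 nm) followed 3 min, then capsaicin at EC20 added and read 2 more min to detect enhancement.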

The target of assay [26] is Thyrotropin receptor (Homo sapiens) (UniProt P16473). Briefly: qHTS Assay for Antagonists of the Thyroid Stimulating Hormone Receptor (AID 488980). Also: 0% is about no effect. In a few lines:
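TSHR-transfected HEK293 cells (2000/well) in HEPES-buffered HBSS with 70 uM RO 20-1724 were stimulated with 4 nM TSH (EC80, final) in the presence of compound. cAMP was measured by HTRF competition after lysis and 30 min at RT.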

Assay [27] deals with Thyrotropin-releasing hormone receptor (Homo sapiens) (UniProt P34981). Description: qHTS for Small Molecule Agonists and Allosteric Enhancers of Human TRH Receptor: Validation Screen for Agonists (AID 493127;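 active = calcium activation more than 3 SD above the typical response in the agonist read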;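 also: intracellular calcium rise by fluo-8 fluorescence before TRH EC20 addition; 0% is about no effect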). Conditions: TRH receptor agonist cell assay; at 2 µM; stronger effect = higher value. A digest of the protocol:
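Compound-evoked intracellular calcium release in fluo-8-loaded TRHR cells, read kinetically on FDSS (Ex 480/Em 530, 1 s/cycle) after 23 nL pintool transfer. Agonist phase preceded 10 nM TRH EC20 addition.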

The target in assay [28] is Galactokinase (Homo sapiens) (UniProt P51570). Description: qHTS Validation Assay for Inhibitors of Human Galactokinase (GALK) (AID 493189). Also: 0% is about no effect. A digest of the protocol: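 GALK (5 nM) with 35 uM ATP and 100 uM galactose in HEPES pH 8.0 with MgCl2, NaCl, DTT and BSA. Reaction ran 1 h at room temperature. Residual ATP read by Kinase-Glo Plus luminescence.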
Assay [29] is described as follows: Validation screen for small molecules that induce DNA re-replication in SW480 colon adenocarcinoma cells (AID 504364). Also: potency is read from the fitted curve at half-maximal effect. A digest of the protocol: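 Image-based DNA content read-out: Hoechst stain 40 min, total nuclear fluorescence intensity (ex 405 nm, em 500-530 nm) after 48 h compound exposure of 250 SW480 cells/well at 37 C, 5% CO2, versus DMSO vehicle.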

Phenylethanolamine N-methyltransferase (Homo sapiens), sequence (P11086 whole entry, looked up): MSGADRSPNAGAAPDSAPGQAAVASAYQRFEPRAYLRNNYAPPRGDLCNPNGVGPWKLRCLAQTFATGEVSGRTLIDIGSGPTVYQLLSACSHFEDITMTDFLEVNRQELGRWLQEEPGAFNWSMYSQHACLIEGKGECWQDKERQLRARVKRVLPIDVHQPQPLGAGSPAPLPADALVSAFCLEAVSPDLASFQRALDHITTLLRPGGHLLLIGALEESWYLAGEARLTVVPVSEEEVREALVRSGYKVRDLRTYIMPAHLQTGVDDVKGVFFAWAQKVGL
Catechol O-methyltransferase (Homo sapiens), sequence (P21964 whole entry, looked up): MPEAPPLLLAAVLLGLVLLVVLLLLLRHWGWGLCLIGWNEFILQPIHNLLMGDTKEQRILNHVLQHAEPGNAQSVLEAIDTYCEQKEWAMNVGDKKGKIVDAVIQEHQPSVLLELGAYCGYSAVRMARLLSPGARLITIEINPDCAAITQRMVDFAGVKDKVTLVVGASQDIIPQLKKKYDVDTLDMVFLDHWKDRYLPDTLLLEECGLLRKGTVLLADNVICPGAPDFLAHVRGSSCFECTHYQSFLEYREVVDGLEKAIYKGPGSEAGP
Rap guanine nucleotide exchange factor 3 (Homo sapiens), sequence (O95398 whole entry, looked up): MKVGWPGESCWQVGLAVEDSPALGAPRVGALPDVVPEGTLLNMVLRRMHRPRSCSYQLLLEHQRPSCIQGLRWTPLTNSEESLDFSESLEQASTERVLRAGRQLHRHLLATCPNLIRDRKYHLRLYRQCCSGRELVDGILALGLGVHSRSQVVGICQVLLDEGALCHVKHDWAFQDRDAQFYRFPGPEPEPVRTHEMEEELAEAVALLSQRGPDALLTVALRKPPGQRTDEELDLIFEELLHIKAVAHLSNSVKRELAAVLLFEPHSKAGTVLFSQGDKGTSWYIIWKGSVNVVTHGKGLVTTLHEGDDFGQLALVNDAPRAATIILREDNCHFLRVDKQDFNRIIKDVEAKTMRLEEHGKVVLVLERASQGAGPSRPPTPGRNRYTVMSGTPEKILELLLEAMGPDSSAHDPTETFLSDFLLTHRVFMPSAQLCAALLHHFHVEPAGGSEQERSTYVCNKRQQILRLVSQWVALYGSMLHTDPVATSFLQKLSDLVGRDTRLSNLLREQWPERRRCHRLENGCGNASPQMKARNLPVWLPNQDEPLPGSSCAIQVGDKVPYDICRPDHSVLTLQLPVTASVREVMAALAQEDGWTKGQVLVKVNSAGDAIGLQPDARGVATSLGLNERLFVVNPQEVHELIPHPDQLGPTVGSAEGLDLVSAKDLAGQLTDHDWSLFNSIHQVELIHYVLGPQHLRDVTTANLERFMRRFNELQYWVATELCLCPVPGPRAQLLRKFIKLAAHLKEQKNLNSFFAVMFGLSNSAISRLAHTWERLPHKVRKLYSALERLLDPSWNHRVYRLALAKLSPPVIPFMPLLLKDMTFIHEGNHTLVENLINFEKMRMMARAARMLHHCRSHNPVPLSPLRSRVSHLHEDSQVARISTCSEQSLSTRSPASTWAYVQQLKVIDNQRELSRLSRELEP
Nicotinamide N-methyltransferase (Homo sapiens), sequence (P40261 whole entry, looked up): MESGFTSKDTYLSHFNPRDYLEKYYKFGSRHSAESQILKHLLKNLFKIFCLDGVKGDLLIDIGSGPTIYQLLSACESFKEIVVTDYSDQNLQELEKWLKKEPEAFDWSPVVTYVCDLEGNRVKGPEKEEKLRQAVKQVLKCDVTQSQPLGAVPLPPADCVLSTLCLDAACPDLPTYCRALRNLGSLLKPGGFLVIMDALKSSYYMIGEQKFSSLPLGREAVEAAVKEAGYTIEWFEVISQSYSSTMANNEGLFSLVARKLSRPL
Rap guanine nucleotide exchange factor 4 (Homo sapiens), sequence (Q8WZA2 whole entry, looked up): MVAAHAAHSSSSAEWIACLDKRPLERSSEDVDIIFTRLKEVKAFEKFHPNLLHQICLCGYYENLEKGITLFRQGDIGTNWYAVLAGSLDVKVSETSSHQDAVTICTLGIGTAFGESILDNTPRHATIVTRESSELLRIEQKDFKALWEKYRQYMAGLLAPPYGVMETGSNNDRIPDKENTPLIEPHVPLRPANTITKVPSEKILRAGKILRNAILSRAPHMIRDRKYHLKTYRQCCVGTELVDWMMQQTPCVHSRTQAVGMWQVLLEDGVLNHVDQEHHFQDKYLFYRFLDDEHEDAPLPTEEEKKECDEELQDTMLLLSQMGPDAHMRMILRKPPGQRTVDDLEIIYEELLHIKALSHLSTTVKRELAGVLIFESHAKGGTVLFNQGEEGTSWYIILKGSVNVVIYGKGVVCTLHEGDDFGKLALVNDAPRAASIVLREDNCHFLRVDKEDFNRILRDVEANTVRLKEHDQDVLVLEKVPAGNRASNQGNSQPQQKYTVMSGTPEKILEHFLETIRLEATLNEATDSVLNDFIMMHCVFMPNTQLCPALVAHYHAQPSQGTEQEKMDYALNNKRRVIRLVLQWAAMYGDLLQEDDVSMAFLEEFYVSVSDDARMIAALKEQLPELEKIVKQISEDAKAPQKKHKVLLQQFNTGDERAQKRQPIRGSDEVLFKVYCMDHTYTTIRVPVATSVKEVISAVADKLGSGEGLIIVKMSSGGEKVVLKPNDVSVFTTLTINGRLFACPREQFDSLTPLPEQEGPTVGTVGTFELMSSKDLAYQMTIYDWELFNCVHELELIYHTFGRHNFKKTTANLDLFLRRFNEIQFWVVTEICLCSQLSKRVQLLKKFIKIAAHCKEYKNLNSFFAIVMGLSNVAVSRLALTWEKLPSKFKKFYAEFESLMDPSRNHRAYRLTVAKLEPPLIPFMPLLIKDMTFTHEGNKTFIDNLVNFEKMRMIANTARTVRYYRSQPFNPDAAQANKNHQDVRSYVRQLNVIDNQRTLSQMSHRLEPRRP
DNA dC->dU-editing enzyme APOBEC-3G (Homo sapiens), sequence (Q9HC16 whole entry, looked up): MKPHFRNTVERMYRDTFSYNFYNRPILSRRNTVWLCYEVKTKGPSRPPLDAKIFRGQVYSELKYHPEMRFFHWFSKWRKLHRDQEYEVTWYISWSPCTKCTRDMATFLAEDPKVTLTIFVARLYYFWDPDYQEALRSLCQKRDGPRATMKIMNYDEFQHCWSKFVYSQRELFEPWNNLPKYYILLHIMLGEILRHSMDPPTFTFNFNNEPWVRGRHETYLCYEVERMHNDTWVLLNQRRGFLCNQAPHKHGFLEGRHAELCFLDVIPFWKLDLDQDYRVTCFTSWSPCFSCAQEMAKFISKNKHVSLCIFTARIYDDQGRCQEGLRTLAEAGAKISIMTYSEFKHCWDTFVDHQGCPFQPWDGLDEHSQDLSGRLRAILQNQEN
Transient receptor potential cation channel subfamily V member 1 (Homo sapiens), sequence (Q8NER1 whole entry, looked up): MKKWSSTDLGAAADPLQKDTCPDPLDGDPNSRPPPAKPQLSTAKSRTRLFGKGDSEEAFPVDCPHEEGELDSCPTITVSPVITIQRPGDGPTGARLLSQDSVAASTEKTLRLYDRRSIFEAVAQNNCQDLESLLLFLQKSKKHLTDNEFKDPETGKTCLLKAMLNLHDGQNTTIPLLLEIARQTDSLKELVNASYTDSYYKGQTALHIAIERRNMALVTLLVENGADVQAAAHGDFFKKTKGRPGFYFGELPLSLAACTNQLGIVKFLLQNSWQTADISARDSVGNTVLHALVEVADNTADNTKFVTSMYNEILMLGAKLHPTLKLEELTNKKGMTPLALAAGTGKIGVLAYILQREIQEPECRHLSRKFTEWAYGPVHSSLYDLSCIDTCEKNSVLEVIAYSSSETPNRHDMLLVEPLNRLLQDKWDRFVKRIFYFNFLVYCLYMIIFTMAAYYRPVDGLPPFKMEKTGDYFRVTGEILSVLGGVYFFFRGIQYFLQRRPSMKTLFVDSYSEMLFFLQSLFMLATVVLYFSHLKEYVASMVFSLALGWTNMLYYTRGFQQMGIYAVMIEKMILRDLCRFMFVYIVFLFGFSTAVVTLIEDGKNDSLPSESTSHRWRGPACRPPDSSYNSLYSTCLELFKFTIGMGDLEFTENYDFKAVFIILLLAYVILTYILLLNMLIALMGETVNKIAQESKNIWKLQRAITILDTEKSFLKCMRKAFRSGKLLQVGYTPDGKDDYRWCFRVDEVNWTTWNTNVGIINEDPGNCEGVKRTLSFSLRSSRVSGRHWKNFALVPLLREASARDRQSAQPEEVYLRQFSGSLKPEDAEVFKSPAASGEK
DNA polymerase eta (Homo sapiens), sequence (Q9Y253 whole entry, looked up): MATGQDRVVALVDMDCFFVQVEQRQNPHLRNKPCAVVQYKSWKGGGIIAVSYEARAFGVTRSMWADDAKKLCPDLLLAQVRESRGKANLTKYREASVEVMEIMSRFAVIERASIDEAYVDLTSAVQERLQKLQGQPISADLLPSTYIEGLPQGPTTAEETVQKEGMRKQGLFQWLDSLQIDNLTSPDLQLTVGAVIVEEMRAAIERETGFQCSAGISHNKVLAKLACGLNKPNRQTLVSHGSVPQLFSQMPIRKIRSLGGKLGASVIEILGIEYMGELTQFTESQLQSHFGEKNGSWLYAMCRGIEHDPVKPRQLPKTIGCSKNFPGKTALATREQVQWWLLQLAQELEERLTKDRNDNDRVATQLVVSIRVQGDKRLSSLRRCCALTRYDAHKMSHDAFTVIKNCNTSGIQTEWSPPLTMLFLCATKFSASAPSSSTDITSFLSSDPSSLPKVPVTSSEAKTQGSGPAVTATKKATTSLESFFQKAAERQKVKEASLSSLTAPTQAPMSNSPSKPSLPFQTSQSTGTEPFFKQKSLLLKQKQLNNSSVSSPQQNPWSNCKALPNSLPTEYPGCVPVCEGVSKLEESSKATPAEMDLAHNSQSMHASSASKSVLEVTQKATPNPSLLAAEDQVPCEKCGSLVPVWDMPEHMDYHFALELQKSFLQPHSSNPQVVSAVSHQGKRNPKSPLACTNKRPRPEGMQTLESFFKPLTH
Ferritin light chain (Equus caballus), sequence (P02791 2-175 limits assumed): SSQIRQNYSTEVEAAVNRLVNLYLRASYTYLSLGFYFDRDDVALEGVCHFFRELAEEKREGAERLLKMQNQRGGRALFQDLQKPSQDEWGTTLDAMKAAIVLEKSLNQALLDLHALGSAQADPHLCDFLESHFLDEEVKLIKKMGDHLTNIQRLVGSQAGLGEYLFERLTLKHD

As for `CNc1ccc(/C=C(\CCC(=O)O)c2nc3ccccc3s2)cc1[N+](=O)[O-]`, the activation in assay [1] was 0% [at 17.1 µM, percent relative to cAMP agonist control] (inactive); in assay [4], 19.8% [at 30.8 µM] (inactive). Besides, the Potency result in assay [2] was “inactive”. In addition, in assay [3], the activity change, negative = inhibition is -16.8% [at 30.8 µM] (inactive).
On to `O=C(O)CC/C(=C\c1cccc(NC(=O)c2ccccc2Cl)c1)c1nc2ccccc2s1`, for which the Potency result in [1], in assay [2], in assay [3] and in [4] was “inactive” each time.
In the case of `COc1cccc(/C=N/Nc2ccc(S(=O)(=O)Nc3ccccc3C(=O)O)cc2[N+](=O)[O-])c1O`, the Potency in [5] is 67.5 µM (active). Moreover, the activation is 3.64% [at 17.1 µM, percent relative to cAMP agonist control] (inactive) in assay [1] and 20% [at 30.8 µM] (inactive) in [4]. Further, the Potency entry in assay [2] is “inactive”. Besides, the activity change, negative = inhibition in assay [3] is -5.08% [at 30.8 µM] (inactive).
As for `N=C1/C(=C\c2ccc(-c3cccc(C(=O)O)c3)o2)C(=O)N=C2SC=C(c3ccccc3)N12`, the Potency in [1] is 100 µM (active). Moreover, the Potency entry in assay [3] and in assay [4] was “inactive” each time.
As to `COc1ccc(/C=C/C(=O)c2cccs2)c(OC)c1`, the outcome in assay [6] and in assay [8] was “inactive” in each case. In addition, the Potency result in assay [7] was “inactive”.
In the case of `O=C(Nc1ccc2ncnc(N3CCCCC3)c2c1)c1cc(F)ccc1F`, the activity in assay [9] was -70.5%; in assay [11], -79.2%; in assay [12], -80.3%. Also, in assay [10], the Potency is 21.5 µM (active).
Take `CCC(=O)N(CCC(c1ccccc1)c1ccco1)Cc1cccs1` (stereo unspecified): in [3], the Potency entry is “inactive”.
Regarding `CCOCCCN1C(=O)c2cc3c(OC)ccc(OC)c3n2CC1(C)C(=O)NC1CCCCC1` (stereo unspecified), the activity was -8.08% in assay [9], -17.7% in assay [11] and -10.4% in assay [12]. Moreover, the activity change, negative = inhibition in [10] was -4.76%.
The like results for `CC1CCN(CCCNC(=O)CCc2nnc3n(Cc4ccc(Cl)cc4)c(=O)c4ccccc4n23)CC1` were, in that order, -7.96%, -19%, -5.13% and -1.55%.
As to `COc1ccc(C(NCC(=O)NC(C)c2ccc(Cl)cc2)c2ccccc2)cc1` (stereo unspecified), in assay [4], the Potency result is “inactive”.
Turning to `CCOC(=O)c1c(-c2ccccc2)oc2ccc(O)cc12`, in assay [3], the Potency result is “inactive”.
As for `COc1cc2c(cc1O)CCC1C2CC[C@]2(C)[C@@H](O)CC[C@@H]12` (stereo partly specified), the Potency entry in assay [13], in [15], in assay [16], in assay [17], in assay [18] and in assay [20] was “inactive” each time. Further, the Potency entry in [23] and in assay [24] was “inactive” each time. Also, the outcome in assay [14], in assay [21], in assay [22], in assay [25], in [26] and in [28] was “inactive” each time. In addition, the values for the Potency in assay [19] and in assay [29] were 15.8 µM (active) and 4.61 µM (active), respectively. In addition, in assay [27], the activation is 1% (inactive).
